# Experimental data published in PubChem BioAssay (NCI).
# About 83,000 compounds went through this panel and 20% of them were active in at least one assay; those are over-represented in the sample as a whole.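 Negative percent growth values reflect cell death: -40 means 40% of the cells present at the start died, and -100 means all died.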 Active and inactive are the calls of the source. The calls were made as follows: active = growth percent below 10; inactive = the rest.
# Tests used:
# Experiment in all cases: NCI-60 one-dose screen, 48 h (100 = growth as untreated, 0 = no growth, -100 = all killed)
# Conditions in all cases: 10 µM unless noted
# SK-MEL-2 melanoma = tested on: SK-MEL-2 melanoma
# EKVX NSCLC = tested on: EKVX NSCLC
# SN12C renal = tested on: SN12C renal
# UO-31 renal = tested on: UO-31 renal
# TK-10 renal = tested on: TK-10 renal
# ACHN renal = tested on: ACHN renal
# CAKI-1 renal = tested on: CAKI-1 renal
# A498 renal = tested on: A498 renal
# RPMI-8226 leukemia = tested on: RPMI-8226 leukemia
# OVCAR-8 ovarian = tested on: OVCAR-8 ovarian
# OVCAR-5 ovarian = tested on: OVCAR-5 ovarian
# OVCAR-4 ovarian = tested on: OVCAR-4 ovarian
# SK-OV-3 ovarian = tested on: SK-OV-3 ovarian
# OVCAR-3 ovarian = tested on: OVCAR-3 ovarian
# HS 578T breast = tested on: HS 578T breast
# NCI/ADR-RES ovarian = tested on: NCI/ADR-RES ovarian
# CCRF-CEM leukemia = tested on: CCRF-CEM leukemia
# MOLT-4 leukemia = tested on: MOLT-4 leukemia
# SR leukemia = tested on: SR leukemia
# IGROV1 ovarian = tested on: IGROV1 ovarian
Compound,growth (SK-MEL-2 melanoma),growth (EKVX NSCLC),growth (SN12C renal),growth (UO-31 renal),growth (TK-10 renal),growth (ACHN renal),growth (CAKI-1 renal),growth (A498 renal),growth (RPMI-8226 leukemia),growth (OVCAR-8 ovarian),growth (OVCAR-5 ovarian),growth (OVCAR-4 ovarian),growth (SK-OV-3 ovarian),growth (OVCAR-3 ovarian),growth (HS 578T breast),growth (NCI/ADR-RES ovarian),growth (CCRF-CEM leukemia),growth (MOLT-4 leukemia),growth (SR leukemia),growth (IGROV1 ovarian)
CN(C)CC(C(=O)c1ccccc1)c1ccccc1 (stereo unspecified),34.7% (inactive),89.6% (inactive),31.2% (inactive),41.3% (inactive),-20% (active),-41.5% (active),-2.87% (active),99.7% (inactive),-34.4% (active),9.37% (active),59.3% (inactive),43.1% (inactive),88.4% (inactive),-92.6% (active),60.5% (inactive),17.1% (inactive),–,–,–,–
CCc1ccc(-c2ccc(=O)n(-c3ccc(S(N)(=O)=O)cc3)n2)cc1,1.5% (active),69.1% (inactive),58.4% (inactive),38.4% (inactive),76.8% (inactive),60.3% (inactive),36.7% (inactive),–,-29.9% (active),51.2% (inactive),91.6% (inactive),74.5% (inactive),49.5% (inactive),-56.8% (active),28.6% (inactive),1% (active),27.9% (inactive),16% (inactive),-11.9% (active),-5.72% (active)
N/C(=N\C(N)=N\c1nc2ccccc2s1)c1cccc(Br)c1,106% (inactive),73.2% (inactive),50.7% (inactive),24.7% (inactive),157% (inactive),84.8% (inactive),68.8% (inactive),–,83.3% (inactive),72.6% (inactive),95.2% (inactive),107% (inactive),129% (inactive),103% (inactive),103% (inactive),73.6% (inactive),55.8% (inactive),77.6% (inactive),33.2% (inactive),66.4% (inactive)
O=C1/C(=C/c2ccccc2)Oc2ccc(O)c(I)c21,95.3% (inactive),50.8% (inactive),85.7% (inactive),58.5% (inactive),181% (inactive),103% (inactive),78.6% (inactive),–,95.4% (inactive),96.7% (inactive),108% (inactive),95.4% (inactive),99.6% (inactive),101% (inactive),80.8% (inactive),99.3% (inactive),94.7% (inactive),95.6% (inactive),98.2% (inactive),68.3% (inactive)
CCN1CCN(c2nc(NNC(=O)c3ccccc3)nc(N3CCN(C(c4ccccc4)c4ccccc4)CC3)n2)CC1,78.4% (inactive),66.6% (inactive),70.8% (inactive),30.8% (inactive),95.1% (inactive),81.1% (inactive),42.7% (inactive),–,42% (inactive),74.3% (inactive),96.2% (inactive),38.2% (inactive),89.7% (inactive),52.1% (inactive),79.2% (inactive),79% (inactive),39.4% (inactive),8.93% (active),-20.5% (active),–
C=CCn1c2ccccc2c2c3c(c4c5ccccc5n(CC=C)c4c21)C(=O)N(O)C3=O,70.4% (inactive),66% (inactive),9.32% (active),-47% (active),50.8% (inactive),-33.6% (active),-70.6% (active),–,24.4% (inactive),22.9% (inactive),86.4% (inactive),45.8% (inactive),33.9% (inactive),33.2% (inactive),77.2% (inactive),2.91% (active),10.2% (inactive),-10.4% (active),7.52% (active),-15.6% (active)
COc1ccc(OC)c(/C=C2\Oc3cc(OCCCN4CCCC4)ccc3C2=O)c1,104% (inactive),80.4% (inactive),76.2% (inactive),56.7% (inactive),99.8% (inactive),78.2% (inactive),82% (inactive),–,77.7% (inactive),78.1% (inactive),82.1% (inactive),86.7% (inactive),110% (inactive),91% (inactive),80.8% (inactive),80.3% (inactive),50.8% (inactive),54.8% (inactive),-22.8% (active),84.2% (inactive)
CCN(CC)c1ccc(/C=C2\Oc3ccc(O)c(I)c3C2=O)cc1,62.3% (inactive),73.3% (inactive),76.9% (inactive),46.3% (inactive),74.2% (inactive),54.9% (inactive),68.4% (inactive),–,32.3% (inactive),61.7% (inactive),95.1% (inactive),81.5% (inactive),79.5% (inactive),19.1% (inactive),75.4% (inactive),37.9% (inactive),13.3% (inactive),16.4% (inactive),2.38% (active),40.4% (inactive)
OB(O)c1cccc(-c2nc3ccc4[nH]ncc4c3c3c2CCCC3)c1F,57.1% (inactive),50.2% (inactive),47.7% (inactive),27% (inactive),18.3% (inactive),32.2% (inactive),-24.3% (active),–,50.7% (inactive),52.8% (inactive),75.1% (inactive),76.4% (inactive),-10.7% (active),62.5% (inactive),24.9% (inactive),53.7% (inactive),29.7% (inactive),52% (inactive),48.7% (inactive),41.1% (inactive)
N/C(=N\C(N)=N\c1nc2ccccc2s1)c1ccncc1,41% (inactive),78.9% (inactive),72.6% (inactive),64.2% (inactive),109% (inactive),75.8% (inactive),44.9% (inactive),–,45.8% (inactive),75.6% (inactive),96.6% (inactive),100% (inactive),89.4% (inactive),39.7% (inactive),80.3% (inactive),33% (inactive),63% (inactive),45.2% (inactive),19.7% (inactive),58.2% (inactive)
CC(O)CN1CCCCC1 (stereo unspecified),113% (inactive),105% (inactive),96.8% (inactive),86.3% (inactive),110% (inactive),108% (inactive),95.7% (inactive),94.5% (inactive),113% (inactive),105% (inactive),110% (inactive),109% (inactive),107% (inactive),105% (inactive),113% (inactive),106% (inactive),–,–,–,–
CC(C)CC1NC(C)(C)CO1 (stereo unspecified),113% (inactive),123% (inactive),112% (inactive),90.2% (inactive),96.4% (inactive),113% (inactive),92.5% (inactive),–,103% (inactive),105% (inactive),114% (inactive),111% (inactive),110% (inactive),106% (inactive),142% (inactive),104% (inactive),102% (inactive),124% (inactive),124% (inactive),112% (inactive)
CCCCN(CCCC)C(=O)CC,112% (inactive),105% (inactive),109% (inactive),99.5% (inactive),114% (inactive),112% (inactive),109% (inactive),–,115% (inactive),112% (inactive),106% (inactive),108% (inactive),122% (inactive),113% (inactive),149% (inactive),103% (inactive),96.8% (inactive),97.8% (inactive),102% (inactive),115% (inactive)
COc1ccc(C2CC(c3ccc(OC)cc3OC)=NN2c2ccc(S(N)(=O)=O)cc2)cc1 (stereo unspecified),94.6% (inactive),87.5% (inactive),90.8% (inactive),86.8% (inactive),105% (inactive),107% (inactive),–,102% (inactive),2.07% (active),77% (inactive),99.4% (inactive),80.2% (inactive),105% (inactive),119% (inactive),103% (inactive),89.4% (inactive),75.5% (inactive),61.8% (inactive),70.2% (inactive),82.5% (inactive)
Clc1cc2c(nn1)Nc1ccccc1S2,-4.79% (active),52.3% (inactive),97.1% (inactive),106% (inactive),129% (inactive),99.1% (inactive),–,89.1% (inactive),78.1% (inactive),96.2% (inactive),100% (inactive),95.3% (inactive),99% (inactive),117% (inactive),102% (inactive),97.5% (inactive),93.7% (inactive),96.3% (inactive),77.2% (inactive),27.5% (inactive)
COc1ccc(-c2nc(/C=C3/C(=O)Nc4ccc(F)cc43)c3ccccn23)cc1,112% (inactive),123% (inactive),106% (inactive),97% (inactive),116% (inactive),96.5% (inactive),98.2% (inactive),–,93.3% (inactive),98.5% (inactive),133% (inactive),101% (inactive),117% (inactive),114% (inactive),118% (inactive),111% (inactive),93.9% (inactive),91.8% (inactive),–,87.4% (inactive)
